# In all, about 68,000 sequences were measured (“fluorescence intensity (a.u.)”: median about 9,100, highest 2% from about 16,000 on). What follows is part of a selection rich in the highest values, with near analogues and random picks from the rest.
# Target: OsWRKY34 (Oryza sativa, UniProt Q0JBA9 1-250)
# Test: protein-binding microarray (RPBM); PBS, 2% BSA, 51.3 ng/ul salmon testes DNA, 50 uM zinc acetate, 200 nM TF, 25 C, 1 h; high values mean tight binding
# Settings: protein: recombinant; tags: N-terminal polyhistidine and DsRed monomer fusion (pET32a); label: CyDye5-dUTP incorporated in the synthesized complementary strand; 3' TTTTT single-stranded linker to array surface; dsDNA, one strand shown
# Summary of the method: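 Transcription factors, each fused N-terminally to a polyhistidine tag and DsRed, were expressed in E. coli BL21-CodonPlus and purified on Ni–NTA. A custom Agilent array was made double-stranded by primer extension with Cy5-dUTP and blocked with 2% BSA. It was incubated with 200 nM protein in PBS, 2% BSA, salmon testes DNA and 50 µM zinc acetate at 25 °C for 1 h, then washed. The binding signal is per-feature fluorescence intensity (arbitrary units) read on an Axon 4000B scanner.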
# OsWRKY34, sequence (Q0JBA9 entry or part of it): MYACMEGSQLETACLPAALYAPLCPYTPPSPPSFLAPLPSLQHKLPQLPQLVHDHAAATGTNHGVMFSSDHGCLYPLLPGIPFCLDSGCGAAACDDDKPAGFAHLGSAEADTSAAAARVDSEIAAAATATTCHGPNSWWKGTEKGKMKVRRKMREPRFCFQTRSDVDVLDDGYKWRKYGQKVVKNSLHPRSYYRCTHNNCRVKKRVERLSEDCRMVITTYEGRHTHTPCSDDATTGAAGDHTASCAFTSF
row,Sequence,binding signal
1,AATGTATGACGCCGTTGACTTTTTGACCAACGTTTGACTACGGAGTCACCTAGTGCAG,36100 fluorescence intensity (a.u.)
2,GTGGGATTAGGATTGGAAAATGAATGAAGGGTTAGAATTACGGAGTCACCTAGTGCAG,8560 fluorescence intensity (a.u.)
3,TCATATATGAGTTTGTGGGTGTGGGTGTTTGCGAGCTTTTCGGAGTCACCTAGTGCAG,30700 fluorescence intensity (a.u.)
4,GACTGGGAGGATGAGGGGTGGGTGGGTGTGGCTGCTTCTGCGGAGTCACCTAGTGCAG,19100 fluorescence intensity (a.u.)
5,GGATGGGTTATATCTAGTATTGTGGTTGGGACTGCCTATACGGAGTCACCTAGTGCAG,11100 fluorescence intensity (a.u.)
6,TATAGTAGTATGGGTGGAGATTTATATTTTTCTCTCGATTCGGAGTCACCTAGTGCAG,8940 fluorescence intensity (a.u.)
7,CGCGCCCTCCTCCGCCGCCGCTCGCCGCCGTTCGTCTCCGCGGAGTCACCTAGTGCAG,9840 fluorescence intensity (a.u.)
8,ATCTCAATGAGTTGGTCGTTTGCTGCTTCTCTATAGTGAACGGAGTCACCTAGTGCAG,9140 fluorescence intensity (a.u.)
9,ATACATTTATTCCTTCTTAGAGTCACTACTCTTCATTGAACGGAGTCACCTAGTGCAG,8060 fluorescence intensity (a.u.)
10,CCGATTCCCTGCCGCATCTGCCCGTTGCCCTCGCGCCCGGCGGAGTCACCTAGTGCAG,8880 fluorescence intensity (a.u.)
11,GTCTACTTGTTTGGTGTAATTTATTTTTTTTCTTTCGCTTCGGAGTCACCTAGTGCAG,9740 fluorescence intensity (a.u.)
12,TCCTGTCGTATGTCTTCACCACCACACAAACAATGCTTCTCGGAGTCACCTAGTGCAG,9550 fluorescence intensity (a.u.)
13,CTGGCTCGCTCTCTCTCTCTCTCTCGTGGTGTGGTGTGGACGGAGTCACCTAGTGCAG,9310 fluorescence intensity (a.u.)
14,ACCTACCACCACCTTACCCTCTCGCTGACATCCCGGCCCCCGGAGTCACCTAGTGCAG,12000 fluorescence intensity (a.u.)
15,TTCACCCTCACTTTATTCATCTATAGTAGTTTCATCAGTTCGGAGTCACCTAGTGCAG,8060 fluorescence intensity (a.u.)
16,CTTTCTGATCACCAACTCCGCTCCTTTTAATCGCAACTACCGGAGTCACCTAGTGCAG,9660 fluorescence intensity (a.u.)
17,GTGGCAATGCAAACTCGTCTTGGAACCCACTGCTTTGCCTCGGAGTCACCTAGTGCAG,8192 fluorescence intensity (a.u.)
18,GGCGGGGCAGACGGAGGCCGACGGCTGCAGCGGGCTGGGGCGGAGTCACCTAGTGCAG,9010 fluorescence intensity (a.u.)
19,AACTTTACAATTTTTTTATGTCATCCATGTCACATGTTTTCGGAGTCACCTAGTGCAG,9030 fluorescence intensity (a.u.)
20,TTTGCATTTATTTTTCATTGTTTCCGTCACTTTAGAAATTCGGAGTCACCTAGTGCAG,8260 fluorescence intensity (a.u.)

row,Sequence,binding signal
1,TACTACTCTCGTGTGGCAAAATTTTGTCTTAGTTCTTGAACGGAGTCACCTAGTGCAG,8100 fluorescence intensity (a.u.)
2,TCCCACCTTCCGCTCGTTTTTCTTGAGCATATGCTTCTCACGGAGTCACCTAGTGCAG,10100 fluorescence intensity (a.u.)
3,TCATCCCACCGACGTCAGCAAGCCATCGCCATCAAGCCCACGGAGTCACCTAGTGCAG,9760 fluorescence intensity (a.u.)
4,TGTGGTGGAGGCCGGCTGGGTTCTCTTGGGGTTTGGCCGGCGGAGTCACCTAGTGCAG,10400 fluorescence intensity (a.u.)
5,TCTCCTATCCAGTTGGATTCCCAAAATTTCGCCTTTCGTCCGGAGTCACCTAGTGCAG,8070 fluorescence intensity (a.u.)
6,CATGTCTATCTTTCTACTATTTATTTTTTTTTGGCAGAGACGGAGTCACCTAGTGCAG,12700 fluorescence intensity (a.u.)
7,TATTACTACCTTCATATTTTAATGTATGACGCCGTTGACTCGGAGTCACCTAGTGCAG,11900 fluorescence intensity (a.u.)
8,TTCGAAATATTTGACACCGTTGACTTTTTAGCACATGTTTCGGAGTCACCTAGTGCAG,30000 fluorescence intensity (a.u.)
9,CTTTCTTGCAATTTTGGTCTTCTTTCCTTTTGATTTGGTTCGGAGTCACCTAGTGCAG,9200 fluorescence intensity (a.u.)
10,GCCCCGAGCCGAGACCGCTGGATAATGCAGCGCTTCTTACCGGAGTCACCTAGTGCAG,20100 fluorescence intensity (a.u.)
11,AGGTGAGGTGGAGGAGGAGGAGGAGGAGGAGATCGGGATGCGGAGTCACCTAGTGCAG,8790 fluorescence intensity (a.u.)
12,GCTAGCGCTGCCGCCCTACTCTTGATCCTAAATATTCATTCGGAGTCACCTAGTGCAG,8210 fluorescence intensity (a.u.)
13,CGCGGGGAGGGAGGGAGGGAAGGAGAGGAGGAAGAGGATGCGGAGTCACCTAGTGCAG,9410 fluorescence intensity (a.u.)
14,CTTCACTCTTGATTCAAAAGGTTTTATTTTTTTTTCTGGTCGGAGTCACCTAGTGCAG,8530 fluorescence intensity (a.u.)
15,GGAGGGGCGGCGATCGAGCAGAGCAGGGGAGGGAATCCTGCGGAGTCACCTAGTGCAG,8310 fluorescence intensity (a.u.)
16,TGTAGTAATTGGGTATCTTCATCATTTGTCCTAAAAAAGTCGGAGTCACCTAGTGCAG,8080 fluorescence intensity (a.u.)
17,CGTCCTTATATAATTGTTTTACTTGGTGATTTCATCTGGTCGGAGTCACCTAGTGCAG,64500 fluorescence intensity (a.u.)
18,CGCGGGAATCGGCCGGCGACGTGGGGAGGTGGGGAGGAGACGGAGTCACCTAGTGCAG,8900 fluorescence intensity (a.u.)
19,ATTGGGTTGATATTATATTGGCAGGGCCAGAAAGTTTTACCGGAGTCACCTAGTGCAG,8580 fluorescence intensity (a.u.)
20,CTCTGTAATATATCATTATGACTGCTAATTCGTCTATTTTCGGAGTCACCTAGTGCAG,8080 fluorescence intensity (a.u.)

# Reference: publication PMC7819943, “Rice protein-binding microarrays: a tool to detect cis-acting elements near promoter regions in rice”
